From PubChem BioAssay AID1159580 (chemical genetic matrix, 2015)
The campaign covered roughly 5,500 compounds. About 2,000 (36%) were called active. Inconclusive results (about 18%) are left out. Rule as the data show it: active = normalized growth mostly below about 0.91 (no sharp cut-off); inconclusive = no clear call, values can overlap the other calls; inactive = mostly above about 0.92. The list shows a part of the results.

Experiment: chemical genetic growth profiling, strain panel (AID 1159580);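 also: tested at 20 µM; growth read once vehicle control cultures reached saturation at 30 °C; 1 = growth at the plate median or of vehicle wells; lower values mean less growth of the strain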
Conditions: growth OD

Measured: normalized growth

CC(Cc1ccc(O)c(O)c1)(NN)C(=O)O (centres undefined)
inactive: S. cerevisiae deletion strains, locus YJR075W, strain HOC1, active compounds read low 1.02 | S. cerevisiae deletion strains, locus YKL009W, strain mrt4, active compounds read low 0.991 | S. cerevisiae deletion strains, locus YKL068W, active compounds read low 0.997 | S. cerevisiae deletion strains, locus YKL085W, strain MDH1 (second series), active compounds read low 0.992 | S. cerevisiae deletion strains, locus YKL085W, strain MDH1, active compounds read low 0.992 | S. cerevisiae deletion strains, locus YKL160W, strain elf1, active compounds read low 1.01 | S. cerevisiae deletion strains, locus YKL190W, strain CNB1, active compounds read low 0.991 | S. cerevisiae deletion strains, locus YKR001C, strain vps1, active compounds read low 1 | S. cerevisiae deletion strains, locus YKR026C, strain gcn3, active compounds read low 0.988 | S. cerevisiae deletion strains, locus YKR091W, strain srl3, active compounds read low 1.01 | S. cerevisiae deletion strains, locus YLL001W, strain dnm1, active compounds read low 1.01 | S. cerevisiae deletion strains, locus YLL026W, active compounds read low 1.01 | S. cerevisiae deletion strains, locus YLL041C, strain sdh2, active compounds read low 1.01 | S. cerevisiae deletion strains, locus YLR027C, strain aat2, active compounds read low 1.01 | S. cerevisiae deletion strains, locus YLR039C, strain RIC1, active compounds read low 1.04 | S. cerevisiae deletion strains, locus YLR058C, strain SHM2, active compounds read low 1.01 | S. cerevisiae deletion strains, locus YLR102C, strain apc9, active compounds read low 1.02 | S. cerevisiae deletion strains, locus YLR113W, strain HOG1, active compounds read low 0.918 | S. cerevisiae deletion strains, locus YLR221C, strain rsa3, active compounds read low 1.01 | S. cerevisiae deletion strains, locus YLR258W, strain gsy2, active compounds read low 0.999 | S. cerevisiae deletion strains, locus YLR262C, strain YPT6 (second series), active compounds read low 0.978 | S. cerevisiae deletion strains, locus YLR262C, strain YPT6, active compounds read low 1.03 | S. cerevisiae deletion strains, locus YLR268W, strain sec22, active compounds read low 0.996 | S. cerevisiae deletion strains, locus YLR320W, strain mms22, active compounds read low 1.02 | S. cerevisiae deletion strains, locus YLR330W, strain CHS5, active compounds read low 1 | S. cerevisiae deletion strains, locus YLR342W, strain FKS1 (second series), active compounds read low 0.966 | S. cerevisiae deletion strains, locus YLR342W, strain FKS1, active compounds read low 0.992 | S. cerevisiae deletion strains, locus YLR357W, strain rsc2, active compounds read low 0.973 | S. cerevisiae deletion strains, locus YLR370C, strain arc18, active compounds read low 1.01 | S. cerevisiae deletion strains, locus YLR371W, strain rom2, active compounds read low 1.01 | S. cerevisiae deletion strains, locus YLR384C, strain iki3, active compounds read low 0.976 | S. cerevisiae deletion strains, locus YLR418C, strain cdc73, active compounds read low 1.07 | S. cerevisiae deletion strains, locus YML016C, strain PPZ1, active compounds read low 0.999 | S. cerevisiae deletion strains, locus YML032C, strain rad52, active compounds read low 1.01 | S. cerevisiae deletion strains, locus YML120C, strain ndi1, active compounds read low 0.99 | S. cerevisiae deletion strains, locus YML124C, strain tub3, active compounds read low 1.01 | S. cerevisiae deletion strains, locus YMR058W, strain fet3, active compounds read low 0.987 | S. cerevisiae deletion strains, locus YMR078C, strain ctf18, active compounds read low 1.02 | S. cerevisiae deletion strains, locus YMR125W, strain sto1, active compounds read low 1 | S. cerevisiae deletion strains, locus YMR129W, active compounds read low 0.997 | S. cerevisiae deletion strains, locus YMR205C, strain PFK2, active compounds read low 1.04 | S. cerevisiae deletion strains, locus YMR223W, strain ubp8, active compounds read low 0.996 | S. cerevisiae deletion strains, locus YMR231W, strain pep5, active compounds read low 1.01 | S. cerevisiae deletion strains, locus YMR263W, strain SAP30, active compounds read low 0.988 | S. cerevisiae deletion strains, locus YMR307W, strain GAS1, active compounds read low 1.05 | S. cerevisiae deletion strains, locus YNL067W, strain RPL9B, active compounds read low 0.966 | S. cerevisiae deletion strains, locus YNL071W, strain lat1, active compounds read low 0.993 | S. cerevisiae deletion strains, locus YNL183C, strain NPR1, active compounds read low 0.912 | S. cerevisiae deletion strains, locus YNL209W, strain ssb2, active compounds read low 0.993 | S. cerevisiae deletion strains, locus YNL233W, strain BNI4, active compounds read low 0.982 | S. cerevisiae deletion strains, locus YNL248C, strain rpa49, active compounds read low 1.01 | S. cerevisiae deletion strains, locus YNL250W, strain rad50, active compounds read low 1 | S. cerevisiae deletion strains, locus YNL271C, strain bni1, active compounds read low 1.01 | S. cerevisiae deletion strains, locus YNL298W, strain CLA4, active compounds read low 1.02 | S. cerevisiae deletion strains, locus YNL307C, strain MCK1, active compounds read low 1.02 | S. cerevisiae deletion strains, locus YNL322C, strain KRE1 (second series), active compounds read low 1 | S. cerevisiae deletion strains, locus YNL322C, strain KRE1, active compounds read low 0.999 | S. cerevisiae deletion strains, locus YNR049C, strain mso1, active compounds read low 1.01 | S. cerevisiae deletion strains, locus YNR052C, strain pop2, active compounds read low 1.01 | S. cerevisiae deletion strains, locus YOL006C, strain TOP1, active compounds read low 0.989 | S. cerevisiae deletion strains, locus YOL012C, strain htz1 0.764 | S. cerevisiae deletion strains, locus YOL147C, strain pex11, active compounds read low 1.01 | S. cerevisiae deletion strains, locus YOR001W, strain rrp6, active compounds read low 0.987 | S. cerevisiae deletion strains, locus YOR061W, strain CKA2, active compounds read low 1 | S. cerevisiae deletion strains, locus YOR069W, strain VPS5, active compounds read low 1.03 | S. cerevisiae deletion strains, locus YOR070C, strain gyp1, active compounds read low 1 | S. cerevisiae deletion strains, locus YOR080W, strain dia2, active compounds read low 1 | S. cerevisiae deletion strains, locus YOR083W, strain WHI5, active compounds read low 0.996 | S. cerevisiae deletion strains, locus YOR106W, strain vam3, active compounds read low 0.984 | S. cerevisiae deletion strains, locus YOR136W, strain idh2, active compounds read low 1.01 | S. cerevisiae deletion strains, locus YOR144C, strain elg1, active compounds read low 1 | S. cerevisiae deletion strains, locus YOR184W, strain ser1, active compounds read low 1.03 | S. cerevisiae deletion strains, locus YOR231W, strain MKK1, active compounds read low 0.955 | S. cerevisiae deletion strains, locus YOR265W, strain rbl2, active compounds read low 0.993 | S. cerevisiae deletion strains, locus YOR270C, strain vph1, active compounds read low 1.11 | S. cerevisiae deletion strains, locus YOR290C, strain snf2, active compounds read low 1 | S. cerevisiae deletion strains, locus YOR316C, strain cot1, active compounds read low 1.01 | S. cerevisiae deletion strains, locus YPL051W, strain arl3, active compounds read low 0.991 | S. cerevisiae deletion strains, locus YPL055C, strain LGE1, active compounds read low 0.926 | S. cerevisiae deletion strains, locus YPL078C, strain atp4, active compounds read low 0.991 | S. cerevisiae deletion strains, locus YPL106C, strain sse1, active compounds read low 0.918 | S. cerevisiae deletion strains, locus YPL240C, strain hsp82, active compounds read low 1 | S. cerevisiae deletion strains, locus YPL256C, strain CLN2, active compounds read low 0.968 | S. cerevisiae deletion strains, locus YPR119W, strain clb2, active compounds read low 1.01 | S. cerevisiae deletion strains, locus YPR141C, strain kar3, active compounds read low 0.999 | S. cerevisiae deletion strains, locus YPR163C, strain tif3, active compounds read low 1.01 | S. cerevisiae deletion strains, locus YPR167C, strain met16, active compounds read low 1.02 | S. cerevisiae deletion strains, strain wtn01, active compounds read low 1.01 | S. cerevisiae strains, strain wild type, active compounds read low 0.988
